Experiment [1] in a line: NCI Yeast Anticancer Drug Screen. Data for the rad50 strain (AID 155).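 Further: 0% = growth of vehicle-only cultures of the same strain.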 The conditions noted are these: S. cerevisiae rad50 strain growth inhibition, active compounds read high. The essentials:
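Cells are treated with compound, grown, and their growth is then scored against vehicle-only cultures of the same repair-deficient yeast strain.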

A short description of experiment [2]: NCI Yeast Anticancer Drug Screen. Data for the mec2-1 strain (AID 157). The conditions noted are these: S. cerevisiae mec2-1 strain, active compounds read high. The method in brief:
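Test agents were screened against the mec2-1 yeast strain, with defined DNA repair or cell cycle alteration. Growth was scored as inhibition against vehicle-only controls.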

Experiment [3] is described as follows: NCI Yeast Anticancer Drug Screen. Data for the sgs1 mgt1 strain (AID 161).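 Further: 0% = growth of cultures given vehicle only.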 The conditions noted are these: S. cerevisiae sgs1 mgt1 strain, active compounds read high. The essentials:
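Read-out: growth inhibition vs vehicle controls. Cells: mutant yeast strain deficient in DNA damage repair.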

The nature of experiment [4]: NCI Yeast Anticancer Drug Screen. Data for the cln2 rad14 strain (AID 165).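 Further: 0% = growth equal to vehicle treated cultures.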 The conditions noted are these: S. cerevisiae cln2 rad14 strain, active compounds read high. The method in brief: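 Growth of compound-exposed yeast (cln2 rad14 genotype) measured and expressed as inhibition relative to vehicle.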
Experiment [5] can be described thus: NCI Yeast Anticancer Drug Screen. Data for the bub3 strain (AID 167). The conditions noted are these: S. cerevisiae bub3 mutant strain, active compounds read high. The method in brief:
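Part of a panel of yeast mutants defective in DNA damage repair or cell cycle regulation. Each strain is grown with compound, and inhibition is calculated relative to solvent-treated cultures.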

A short description of experiment [6]: NCI Yeast Anticancer Drug Screen. Data for the mlh1 rad18 strain (AID 175). The conditions noted are these: S. cerevisiae mlh1 rad18 strain growth inhibition, active compounds read high. The essentials:
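In this whole-cell yeast screen, a strain with altered DNA damage repair is challenged with compound, and its growth is measured against matched vehicle-treated controls.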

Where [7] appears, read: at 5.0 µM (retest, dose inferred, filed as 0.5).
Setting [8] is: at 50.0 µM (retest, dose inferred, filed as 5.0).

This is part of a sample that, as a whole, favours compounds with a hit. Of some 79,000 tested, about 15% had one in any assay. Values without a mark were called inactive. The source made the active and inactive calls. No stated cut-off is given here; in the data, active means growth inhibition above about 70%; inactive means the rest.

Drawing on PubChem BioAssay (NCI), this text covers growth inhibition for 9 molecules.

On to `CCCCOC(=O)C(C)OC(=O)NNc1ccccc1` (configuration not stated), for which the growth inhibition in experiment [1] (setting [7]) was 10%; in experiment [1] (setting [8]), 51%; in experiment [1] (at 50.0 µM), 48.2%; in experiment [2] (setting [7]), 0%; in experiment [2] (setting [8]), 12%; in experiment [2] (at 50.0 µM), 36%. In addition, the growth inhibition is 1% in experiment [3] (setting [7]); 39% in experiment [3] (setting [8]); 36% in experiment [3] (at 50.0 µM); 7% in experiment [4] (setting [7]); 34% in experiment [4] (setting [8]); 36.7% in experiment [4] (at 50.0 µM). Also, the growth inhibition in experiment [5] (setting [7]) was 9%; in experiment [5] (setting [8]), 88% (active); in experiment [5] (at 50.0 µM) it was 99% (active); in experiment [6] (setting [7]), 6%; in experiment [6] (setting [8]), 87% (active); in experiment [6] (at 50.0 µM), 67%.
Consider `COc1ccc(NS(=O)(=O)c2ccc(F)cc2)cc1`, for which the growth inhibition in experiment [1] (setting [7]) was -21%; in experiment [1] (setting [8]), -3%; in experiment [1] (at 50.0 µM), 95.9% (active); in experiment [2] (setting [7]), 1%; in experiment [2] (setting [8]) it was -12%; in experiment [2] (at 50.0 µM), 99.3% (active). In addition, the growth inhibition in experiment [3] (setting [7]) is -26%; in experiment [3] (setting [8]), -22%; in experiment [3] (at 50.0 µM), 98.5% (active); in experiment [4] (setting [7]) it was 6%; in experiment [4] (setting [8]) it was -22%; in experiment [4] (at 50.0 µM), 97.5% (active). The growth inhibition in experiment [5] (setting [7]) is 6%; in experiment [5] (setting [8]), -21%; in experiment [5] (at 50.0 µM) it was 97.2% (active); in experiment [6] (setting [7]), -15%; in experiment [6] (setting [8]) it was -18%; in experiment [6] (at 50.0 µM), 98.5% (active).
As to `COc1ccc(OC)c(NC(=O)CCCC(=O)CC(=O)c2cccnc2)c1`, the growth inhibition in experiment [1] (setting [7]) was 63%; in experiment [1] (setting [8]), 62%; in experiment [1] (at 50.0 µM), 4.45%; in experiment [2] (setting [7]) it was 50%; in experiment [2] (setting [8]), 53%; in experiment [2] (at 50.0 µM), 1.8%. The growth inhibition was 69% in experiment [3] (setting [7]); 70% (active) in experiment [3] (setting [8]); -5.2% in experiment [3] (at 50.0 µM); 53% in experiment [4] (setting [7]); 55% in experiment [4] (setting [8]); 39.8% in experiment [4] (at 50.0 µM). Further, the growth inhibition in experiment [5] (setting [7]) was 57%; in experiment [5] (setting [8]) it was 62%; in experiment [5] (at 50.0 µM) it was -4.8%; in experiment [6] (setting [7]) it was 63%; in experiment [6] (setting [8]) it was 63%; in experiment [6] (at 50.0 µM), -8.55%.
As for `Clc1cc[c]([Sn]([Cl])([O][Sn]([Cl])([c]2ccc(Cl)cc2)[c]2ccc(Cl)cc2)[c]2ccc(Cl)cc2)cc1`, the growth inhibition in experiment [1] (setting [7]) is 89% (active); in experiment [1] (setting [8]), 97% (active); in experiment [1] (at 50.0 µM) it was 86.5% (active); in experiment [2] (setting [7]) it was 95% (active); in experiment [2] (setting [8]), 98% (active); in experiment [2] (at 50.0 µM), 88.5% (active). Moreover, the growth inhibition in experiment [3] (setting [7]) is 96% (active); in experiment [3] (setting [8]), 97% (active); in experiment [3] (at 50.0 µM) it was 87.6% (active); in experiment [4] (setting [7]) it was 42%; in experiment [4] (setting [8]) it was 98% (active); in experiment [4] (at 50.0 µM), 81.5% (active). Further, the growth inhibition is 97% (active) in experiment [5] (setting [7]); 98% (active) in experiment [5] (setting [8]); 87% (active) in experiment [5] (at 50.0 µM); 90% (active) in experiment [6] (setting [7]); 95% (active) in experiment [6] (setting [8]); 92.7% (active) in experiment [6] (at 50.0 µM).
Take `N#Cc1c(Cl)cc(Cl)n2c1nc1ccccc12`: the growth inhibition in experiment [1] (setting [7]) was 46%; in experiment [1] (setting [8]), 97% (active); in experiment [1] (at 50.0 µM), 91.2% (active); in experiment [2] (setting [7]), 29%; in experiment [2] (setting [8]), 99% (active); in experiment [2] (at 50.0 µM) it was 94% (active). Further, the growth inhibition in experiment [3] (setting [7]) was 56%; in experiment [3] (setting [8]), 100% (active); in experiment [3] (at 50.0 µM) it was 93% (active); in experiment [4] (setting [7]), 43%; in experiment [4] (setting [8]) it was 99% (active); in experiment [4] (at 50.0 µM) it was 91.7% (active). In addition, the growth inhibition in experiment [5] (setting [7]) is 56%; in experiment [5] (setting [8]), 99% (active); in experiment [5] (at 50.0 µM), 91.3% (active); in experiment [6] (setting [7]), 43%; in experiment [6] (setting [8]) it was 97% (active); in experiment [6] (at 50.0 µM), 92.3% (active).
For the molecule `Cc1c(N=Nc2cccc(F)c2)c(-c2ccccc2)nn1C(N)=S`, the growth inhibition in experiment [1] (setting [7]) was 14%; in experiment [1] (setting [8]), 97% (active); in experiment [1] (at 50.0 µM) it was 99.2% (active); in experiment [2] (setting [7]), 1%; in experiment [2] (setting [8]), 98% (active); in experiment [2] (at 50.0 µM) it was 99.4% (active). The growth inhibition is 3% in experiment [3] (setting [7]); 99% (active) in experiment [3] (setting [8]); 99.4% (active) in experiment [3] (at 50.0 µM); -5% in experiment [4] (setting [7]); 96% (active) in experiment [4] (setting [8]); 99.1% (active) in experiment [4] (at 50.0 µM). The growth inhibition in experiment [5] (setting [7]) is 1%; in experiment [5] (setting [8]), 97% (active); in experiment [5] (at 50.0 µM) it was 99.5% (active); in experiment [6] (setting [7]) it was 0%; in experiment [6] (setting [8]), 98% (active); in experiment [6] (at 50.0 µM), 99.2% (active).
With `CCCCCCCCCC[N+](C)(C)CCC[N+](C)(C)CCCCCCCCCC`, the growth inhibition in experiment [1] (setting [7]) is 42%; in experiment [1] (setting [8]), 93% (active); in experiment [1] (at 50.0 µM), 89.5% (active); in experiment [2] (setting [7]), 20%; in experiment [2] (setting [8]), 88% (active); in experiment [2] (at 50.0 µM) it was 91.2% (active). Also, the growth inhibition in experiment [3] (setting [7]) is 37%; in experiment [3] (setting [8]) it was 98% (active); in experiment [3] (at 50.0 µM), 88.3% (active); in experiment [4] (setting [7]), 32%; in experiment [4] (setting [8]), 88% (active); in experiment [4] (at 50.0 µM) it was 78.2% (active). Further, the growth inhibition in experiment [5] (setting [7]) was 31%; in experiment [5] (setting [8]) it was 95% (active); in experiment [5] (at 50.0 µM) it was 62.6%; in experiment [6] (setting [7]), 31%; in experiment [6] (setting [8]), 89% (active); in experiment [6] (at 50.0 µM), 61.8%.
For `CC12CCC3C(CCC4CC(O)CCC43C)C1CC=CO2` (configuration not stated), the growth inhibition in experiment [1] (setting [7]) is 1%; in experiment [1] (setting [8]), 98% (active); in experiment [1] (at 50.0 µM), 23.4%; in experiment [2] (setting [7]), 32%; in experiment [2] (setting [8]), 99% (active); in experiment [2] (at 50.0 µM) it was 50.6%. For the same molecule, the growth inhibition in experiment [3] (setting [7]) is 17%; in experiment [3] (setting [8]) it was 99% (active); in experiment [3] (at 50.0 µM), 11.3%; in experiment [4] (setting [7]), 0%; in experiment [4] (setting [8]), 99% (active); in experiment [4] (at 50.0 µM), -1.5%. For the same molecule, the growth inhibition is 45% in experiment [5] (setting [7]); 98% (active) in experiment [5] (setting [8]); 59.4% in experiment [5] (at 50.0 µM); 24% in experiment [6] (setting [7]); 99% (active) in experiment [6] (setting [8]); 68.9% in experiment [6] (at 50.0 µM).
Take `CCCCCCCOc1ccc(C=O)cc1OC`: the growth inhibition in experiment [1] (setting [7]) was 0%; in experiment [1] (setting [8]) it was 41%; in experiment [1] (at 50.0 µM), 7.3%; in experiment [2] (setting [7]), -1%; in experiment [2] (setting [8]), 35%; in experiment [2] (at 50.0 µM), 44%. Also, the growth inhibition was 3% in experiment [3] (setting [7]); 45% in experiment [3] (setting [8]); 38.6% in experiment [3] (at 50.0 µM); -2% in experiment [4] (setting [7]); 26% in experiment [4] (setting [8]); 36.9% in experiment [4] (at 50.0 µM). In addition, the growth inhibition is -1% in experiment [5] (setting [7]); 38% in experiment [5] (setting [8]); 50% in experiment [5] (at 50.0 µM); 1% in experiment [6] (setting [7]); 46% in experiment [6] (setting [8]); 33.8% in experiment [6] (at 50.0 µM).
